# Reference: PubChem BioAssay
# The source made the active and inactive calls. How the calls were made is not given here.
# Biological target: Pantothenate synthetase (Mycobacterium tuberculosis (strain ATCC 25618 / H37Rv)) (UniProt P9WIL5)
# Experiment: Recombinant Mtb pantothenate synthetase (PanC) inhibitors, coupled enzyme, confirmatory (AID 375);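 further: 0% = full reaction with vehicle and 100% = no enzyme background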
# Conditions: coupled enzyme assay; at 10 µM, active compounds read high
# Sequence of Pantothenate synthetase (Mycobacterium tuberculosis (strain ATCC 25618 / H37Rv)) (P9WIL5 whole entry, looked up): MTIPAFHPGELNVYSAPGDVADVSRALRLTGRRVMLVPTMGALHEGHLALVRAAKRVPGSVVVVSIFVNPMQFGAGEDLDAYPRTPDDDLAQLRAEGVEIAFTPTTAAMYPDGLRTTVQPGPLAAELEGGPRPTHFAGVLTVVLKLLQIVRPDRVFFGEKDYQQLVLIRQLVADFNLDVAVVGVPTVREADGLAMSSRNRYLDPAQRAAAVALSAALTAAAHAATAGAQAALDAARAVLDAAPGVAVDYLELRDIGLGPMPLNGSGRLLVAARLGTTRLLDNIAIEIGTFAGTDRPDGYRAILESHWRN
row,Structure (SMILES),inhibition
1,COc1ccc(OC)c(S(=O)(=O)Nc2ccccc2SC)c1,3% (inactive)
2,Cc1csc2nc(CNC(=O)c3ccco3)cn12,0% (inactive)
3,Cc1noc(/C=C/N(C)C)c1S(=O)(=O)N1CCCC(C(=O)N2CCc3ccccc32)C1 (stereo not given),10% (inactive)
4,CCc1ccccc1NC(=O)c1cnc2n(c1=O)CCS2,2% (inactive)
5,O=C(CCCn1c(=O)c2sccc2n(Cc2cc(=O)n3ccccc3n2)c1=O)NCc1ccco1,0% (inactive)
6,Cc1cc(/C=c2/sc3nc4ccccc4n3c2=O)c(C)n1-c1ccccn1,1% (inactive)
7,CCSc1nnc(NC(=O)c2ccc(C)o2)s1,9% (inactive)
8,O=C(NCc1ccccc1)c1ccc(OC2CSC2)cc1,1% (inactive)
9,Cc1ccc2oc(C(=O)Nc3c(C)n(C)n(-c4ccccc4)c3=O)c(C)c2c1,0% (inactive)
10,CCN(CC)c1ccc(-c2c(C#N)c(N)nc(OC)c2C#N)cc1,0% (inactive)
11,CCc1nnc(NC(=O)c2cc3c(s2)CCCCC3)s1,0% (inactive)
12,CC1=C(C(=O)Nc2ccccc2)C(c2ccccn2)n2nc(CCCO)nc2N1 (stereo not given),7% (inactive)
13,Cc1cc(C)n2c(SCCN3C(=O)c4ccccc4C3=O)nnc2n1,0% (inactive)
14,CC1Cc2ccccc2N1C(=O)c1cccnc1 (stereo not given),0% (inactive)
15,CC(=O)Nc1ccc(Cl)cc1C(=O)O,2% (inactive)
16,COc1cc(NC2=CC(=O)CC(C)(C)C2)cc(OC)c1,0% (inactive)
17,CCCCn1c(CN2CCN(c3cccc(Cl)c3)CC2)nc2c1c(=O)n(C)c(=O)n2C,6% (inactive)
18,COc1cccc(CC(=O)Nn2c(C)nc3ccccc3c2=O)c1,2% (inactive)
19,COc1ccccc1-n1c(SCC(=O)NC(C)(C)C)nnc1-c1ccco1,0% (inactive)
20,CC(=O)C1=C(C)Nc2ncnn2C1c1cccc(OCc2ccccc2)c1 (stereo not given),0% (inactive)

row,Structure (SMILES),inhibition
1,CCCCOCCCNC(=O)c1ccc(NC(C)=O)cc1,0% (inactive)
2,CC(=O)N(C(C)=O)c1c(C#N)c(C)n(-c2ccccc2)c1C(=O)c1ccccc1,0% (inactive)
3,Cc1ccc(CNC(=O)C2CCCN(S(=O)(=O)c3cccnc3)C2)cc1 (stereo not given),0% (inactive)
4,COc1ccc(S(=O)(=O)Nc2ccccc2OC)cc1C,2% (inactive)
5,COc1cccc(C(=O)OCn2nnc3ccccc3c2=O)c1,0% (inactive)
6,O=C1CN(c2nc3ccccc3n3cnnc23)CC(=O)N1CCc1ccccc1,4% (inactive)
7,COc1ccc(-c2onc(C)c2-c2ccccc2)c(O)c1,3% (inactive)
8,Cn1c(Cc2cccs2)nnc1SCC(=O)N1CCc2ccccc21,0% (inactive)
9,CCOC(=O)c1[nH]c(C)c(C(=O)Nc2ccccc2F)c1C,3% (inactive)
10,COC(=O)c1cc(=O)nc2sc(-c3cccs3)nn12,8% (inactive)
11,CCOC(=O)C1=C(C)Nc2ncnn2C1c1cc(OC)ccc1OC (stereo not given),0% (inactive)
12,CCCCN(CC)CCNC(=O)c1cc2c(C)nc3ccccc3c2o1,10% (inactive)
13,O=C(Cn1ncc2c1-c1ccccc1OC2)N1CCc2ccccc21,0% (inactive)
14,Nc1nnc(-c2ccccc2)c(-c2ccccc2)n1,0% (inactive)
15,CCSc1ccccc1C(=O)Nc1cccc(OC)c1,0% (inactive)
16,CS(=O)(=O)N1CCN(c2ccccc2NC(=O)c2ccc(-c3ccc(Cl)cc3Cl)o2)CC1,7% (inactive)
17,COC(=O)C1(C(=O)OC)Sc2ccccc2C1=O,3% (inactive)
18,CC(=O)OC(C(=O)NC1CCCCC1)c1ccncc1 (stereo not given),10% (inactive)
19,O=C(CCCCCn1c(=S)[nH]c2cc3c(cc2c1=O)OCO3)N1CCN(Cc2ccccc2)CC1,1% (inactive)
20,O=C(CCn1c(=O)oc2ccccc21)N1CCN(c2ccccc2Cl)CC1,0% (inactive)
